# Assay results reported in PMC5540273 (PLoS ONE, 2017).
# Tested on: DAPK2
# Details: concentration: 1 μM, replicates: in singlicate; n = 1
# 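Further: KINOMEscan kinase panel screen.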
row,Structure (SMILES),%Inh [%]
1,O=C(Nc1cccc(-c2nn3ccccc3c2-c2ccnc(Nc3cccc(F)c3)n2)c1)c1c(F)ccc(F)c1Cl [GSK357952],0
2,O=C(Nc1ccccc1F)NC1CCN(c2ccnc(Nc3ccc(F)cc3)n2)CC1 [GSK1379800],0
3,CSc1cccc2c(-c3ccncn3)c(-c3ccc(F)cc3)nn12 [GW514786],0
4,COc1ccc(-c2coc3ccc(-c4nnc(SCc5ccc(OC)c(C(F)(F)F)c5)o4)cc23)cc1,0

# Tested on: DAPK3
# Details: concentration: 1 μM, replicates: in singlicate; n = 1
row,Structure (SMILES),%Inh [%]
1,CN(C)S(=O)(=O)c1cc(-c2ccc3nccc(-c4cccc(S(N)(=O)=O)c4)c3c2)cnc1N [GSK1669921],3
2,CCS(=O)(=O)c1ccc(OC)c(Nc2nccc(-c3c(-c4cccc(NC(=O)c5c(F)cccc5F)c4)nn4ncccc34)n2)c1 [GSK326180],9
3,COc1cc(Nc2nccc(N3CCC(NC(=O)c4cc5ccccc5s4)C3)n2)cc(OC)c1OC (centres unmarked) [GSK1379760],1
4,Cc1ccc(F)c(C(=O)Nc2cccc(-c3nn4ccccc4c3-c3ccnc(Nc4cccc(F)c4)n3)c2)c1F [GSK361061],14
5,Clc1ccc(-c2nn3ncccc3c2-c2ccnc(Nc3ccc4c(c3)OCCO4)n2)cc1 [GW829116],0
6,CCCCc1nn2ncccc2c1-c1ccnc(Nc2ccc(N3CCN(C)CC3)cc2)n1 [GW684941],17
7,CCn1c(-c2nonc2N)nc2c(C#CC(C)(C)O)ncc(OCCCCN)c21.O=C(O)C(F)(F)F.O=C(O)C(F)(F)F [GSK507274],82
